Drawing on PubChem BioAssay (EPA / NIEHS), this text covers AC50 and outcome for eight molecules.

Test [1] deals with human Neurokinin, NK2 Receptor, TACR2 (gene 6865) (UniProt P21452). Kind of test: NVS_GPCR_hNK2: NovaScreen (NVS) G Protein-Coupled Receptor Assay for human Neurokinin, NK2 Receptor (AID 2283278).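 Note: actives reduce bound radioligand signal relative to DMSO baseline.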 The method, boiled down: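 CHO-derived membrane protein, radioligand displacement, filter scintillation read at 4 h post-dose. Single-point 25 uM in duplicate, then concentration series for actives; DMSO as negative control.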

Test [2] has as its target Muscarinic acetylcholine receptor M2 (Homo sapiens) (UniProt P08172). The experiment in a line: NVS_GPCR_hM2: NovaScreen (NVS) G Protein-Coupled Receptor Assay for human Muscarinic, M2 Receptor (AID 2283273). Summed up:
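CHO-expressed human M2 receptor preparation, competitive displacement of a radioligand read by filter-based scintillation counting after 1 h. Single 25 uM duplicate screen, then concentration-response follow-up of actives; DMSO baseline.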

The target in test [3] is human Opioid Receptor Delta 1 (Opiate D1), OPRD1 (gene 4985) (UniProt P41143). The experiment in a line: NVS_GPCR_hOpiate_D1: NovaScreen (NVS) G Protein-Coupled Receptor Assay for human Opioid Receptor Delta 1 (Opiate D1) (AID 2283280). Summed up: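 Membrane preparations from CHO cells bearing the human receptor were incubated 1 h with test chemical, and bound radioligand was counted after filtration. Actives from 25 uM duplicate screening were retested in concentration-response.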

Test [4] concerns the target human Dopamine Receptor D4.4 (DRD4.4), DRD4 (gene 1815) (UniProt P21917). The experiment in a line: NVS_GPCR_hDRD4.4: NovaScreen (NVS) G Protein-Coupled Receptor Assay for human Dopamine Receptor D4.4 (DRD4.4) (AID 2283264). Summed up: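 Filter-binding assay with a tritiated or iodinated ligand, cell-free receptor prepared from CHO, 1 hour. Loss of bound radioactivity versus DMSO; single 25 uM duplicate screen, then concentration-response for actives.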

Test [5] deals with human Dopamine Receptor D2 (DRD2), DRD2 (gene 1813) (UniProt P14416). Kind of test: NVS_GPCR_hDRD2s: NovaScreen (NVS) G Protein-Coupled Receptor Assay for human Dopamine Receptor D2 (DRD2) (AID 2283266). The method, boiled down: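 Test compound (25 uM, duplicate in the primary screen; concentration series at follow-up) competed with radioligand for human DRD2 in CHO-derived membrane protein. Filter-based scintillation counting was done 1.5 hours after dosing, with loss of signal analysed against DMSO.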

Test [6] addresses D(1A) dopamine receptor (Homo sapiens) (UniProt P21728). The experiment in a line: NVS_GPCR_hDRD1: NovaScreen (NVS) G Protein-Coupled Receptor Assay for human Dopamine Receptor D1 (DRD1) (AID 2283269). Summed up:
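Cell-free radioligand binding to human DRD1 from HEK293 membranes, read 1 h after dosing by filter-based scintillation counting. Loss of signal versus DMSO baseline marks displacement. Primary screen at 25 uM single concentration in duplicate; actives followed up in concentration series.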

For test [7], the target named is Muscarinic acetylcholine receptor M3 (Homo sapiens) (UniProt P20309). Kind of test: NVS_GPCR_hM3: NovaScreen (NVS) G Protein-Coupled Receptor Assay for human Muscarinic, M3 Receptor (AID 2283272). The method, boiled down:
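Radioligand displacement binding on human M3 receptor in CHO-derived membranes, 1 h incubation, filter-based scintillation counting. Primary screen in duplicate at 25 uM; actives followed up in concentration series; loss of signal versus DMSO.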

Test [8] concerns the target human Muscarinic, M4 Receptor, CHRM4 (gene 1132) (UniProt P08173). Kind of test: NVS_GPCR_hM4: NovaScreen (NVS) G Protein-Coupled Receptor Assay for human Muscarinic, M4 Receptor (AID 2283274). The method, boiled down:
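Filter-based scintillation counting of radioligand bound to CHO-expressed human M4 preparations after 1 h; loss of signal fitted versus DMSO. Initial duplicate testing at 25 uM, concentration-response follow-up for actives.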

Test [9] deals with Beta-2 adrenergic receptor (Homo sapiens) (UniProt P07550). Kind of test: NVS_GPCR_hAdrb2: NovaScreen (NVS) G Protein-Coupled Receptor Assay for human Adrenergic, Beta 2 Receptor (Adrb2) (AID 2283261). Summed up: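 Compounds screened in duplicate at 25 uM, then actives in concentration series. Human beta-2 receptor from CHO material, cell-free; radioligand displacement after 1 h measured by filtration and scintillation against DMSO baseline.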

Test [10] concerns the target human Adrenergic, Beta 3 Receptor (Adrb3), ADRB3 (gene 155) (UniProt P13945). Kind of test: NVS_GPCR_hAdrb3: NovaScreen (NVS) G Protein-Coupled Receptor Assay for human Adrenergic, Beta 3 Receptor (Adrb3) (AID 2283262). The method, boiled down: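 A cell-free filter binding assay read by scintillation counting, with displacement of a specific radioligand measured after 1 hour. The receptor source was SK-N-MC extracts (cells pretreated with isoproterenol and 8-bromo-cAMP). Compounds were first tested at 25 uM in duplicate and then in concentration series.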

The target in test [11] is human Histamine 1 Receptor (H1), HRH1 (gene 3269) (UniProt P35367). Kind of test: NVS_GPCR_hH1: NovaScreen (NVS) G Protein-Coupled Receptor Assay for human Histamine 1 Receptor (H1) (AID 2283268). Summed up:
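Filter-based scintillation detection of radioligand binding to human H1, 1 h incubation; chemicals screened in duplicate at 25 uM, then concentration-response; signal loss relative to DMSO taken as activity.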

The target of test [12] is Muscarinic acetylcholine receptor M1 (Homo sapiens) (UniProt P11229). The experiment in a line: NVS_GPCR_hM1: NovaScreen (NVS) G Protein-Coupled Receptor Assay for human Muscarinic, M1 Receptor (AID 2283270). The method, boiled down: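 Actives from a duplicate 25 uM single-point screen were retested in concentration series. Binding measured as displacement of a radioligand from CHO-derived receptor preparation, 1 h incubation, filtration and scintillation counting, analysed as signal loss against DMSO.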

Test [13] concerns the target Muscarinic acetylcholine receptor M5 (Homo sapiens) (UniProt P08912). Kind of test: NVS_GPCR_hM5: NovaScreen (NVS) G Protein-Coupled Receptor Assay for human Muscarinic, M5 Receptor (AID 2283275). Summed up:
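Chemicals passing a primary duplicate screen at 25 uM were run as singleton concentration series, maximum 50 uM. Displacement of a specific radioligand from CHO-extracted receptor was read by filter scintillation after 1 h, relative to DMSO.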

Test [14] concerns the target human Neuropeptide Receptor Y1 (NPY1), NPY1R (gene 4886) (UniProt P25929). Kind of test: NVS_GPCR_hNPY1: NovaScreen (NVS) G Protein-Coupled Receptor Assay for human Neuropeptide Receptor Y1 (NPY1) (AID 2283276). Summed up:
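Displacement of specific radioligand from NPY1 receptor of SK-N-MC origin, read by filtration and scintillation after 1 h. Compounds first tested at 25 uM in duplicate, then actives in concentration series; signal loss relative to DMSO.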

For test [15], the target named is Neuropeptide Y receptor type 2 (Homo sapiens) (UniProt P49146). The experiment in a line: NVS_GPCR_hNPY2: NovaScreen (NVS) G Protein-Coupled Receptor Assay for human Neuropeptide Receptor Y2 (NPY2) (AID 2283277). Summed up:
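Chemicals were first tested in duplicate at 25 uM, then actives in singleton concentration series to 50 uM. Tracer binding to SK-N-MC-derived protein measured cell-free after 1 h via filter scintillation; signal loss relative to DMSO.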

A word on the AC50: it is the midpoint of the concentration-response curve, whichever way the signal moves.

Records with an inconclusive call do not appear. Active and inactive are the calls of the source. Rule for the calls: active = hit-call score of the fitted dose curve at least 0.9, where 1 is the maximum; inconclusive = response in the unintended direction; inactive = score below 0.9.

Muscarinic acetylcholine receptor M2 (Homo sapiens), sequence (P08172 whole entry, looked up): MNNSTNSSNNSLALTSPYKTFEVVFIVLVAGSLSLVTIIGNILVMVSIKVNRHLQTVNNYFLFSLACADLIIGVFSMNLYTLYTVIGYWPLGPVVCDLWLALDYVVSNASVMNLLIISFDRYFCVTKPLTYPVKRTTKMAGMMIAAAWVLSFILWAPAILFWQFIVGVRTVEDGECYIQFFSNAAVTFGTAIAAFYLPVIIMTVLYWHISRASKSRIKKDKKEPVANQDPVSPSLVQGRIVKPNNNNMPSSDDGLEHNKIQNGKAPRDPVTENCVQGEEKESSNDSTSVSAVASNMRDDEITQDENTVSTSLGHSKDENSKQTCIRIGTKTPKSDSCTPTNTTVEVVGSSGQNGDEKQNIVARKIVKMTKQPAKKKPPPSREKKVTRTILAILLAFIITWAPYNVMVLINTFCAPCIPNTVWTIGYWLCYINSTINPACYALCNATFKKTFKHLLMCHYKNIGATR
human Dopamine Receptor D4.4 (DRD4.4), DRD4 (gene 1815), sequence (P21917 whole entry, looked up): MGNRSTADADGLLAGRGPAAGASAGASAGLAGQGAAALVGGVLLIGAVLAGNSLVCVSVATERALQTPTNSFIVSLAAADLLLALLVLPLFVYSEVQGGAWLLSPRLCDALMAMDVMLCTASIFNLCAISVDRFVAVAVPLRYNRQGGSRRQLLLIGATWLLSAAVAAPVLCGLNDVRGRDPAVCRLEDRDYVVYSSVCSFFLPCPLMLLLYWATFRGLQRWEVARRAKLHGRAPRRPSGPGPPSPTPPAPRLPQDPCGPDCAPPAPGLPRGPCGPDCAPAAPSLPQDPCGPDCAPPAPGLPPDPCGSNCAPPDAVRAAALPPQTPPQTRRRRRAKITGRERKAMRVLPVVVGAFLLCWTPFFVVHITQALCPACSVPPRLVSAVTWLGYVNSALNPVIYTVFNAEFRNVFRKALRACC
D(1A) dopamine receptor (Homo sapiens), sequence (P21728 whole entry, looked up): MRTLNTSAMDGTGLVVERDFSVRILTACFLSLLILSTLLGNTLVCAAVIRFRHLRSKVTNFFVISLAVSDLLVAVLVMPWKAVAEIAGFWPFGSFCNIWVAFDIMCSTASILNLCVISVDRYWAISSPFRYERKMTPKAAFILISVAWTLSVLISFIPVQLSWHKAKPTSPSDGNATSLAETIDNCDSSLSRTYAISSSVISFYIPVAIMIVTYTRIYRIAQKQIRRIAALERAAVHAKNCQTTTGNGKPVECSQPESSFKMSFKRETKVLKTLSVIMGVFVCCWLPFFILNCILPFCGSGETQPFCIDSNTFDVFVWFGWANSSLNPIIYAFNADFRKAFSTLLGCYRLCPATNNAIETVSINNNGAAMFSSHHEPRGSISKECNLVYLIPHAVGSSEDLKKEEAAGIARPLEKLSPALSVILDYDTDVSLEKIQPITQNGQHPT
human Dopamine Receptor D2 (DRD2), DRD2 (gene 1813), sequence (P14416 whole entry, looked up): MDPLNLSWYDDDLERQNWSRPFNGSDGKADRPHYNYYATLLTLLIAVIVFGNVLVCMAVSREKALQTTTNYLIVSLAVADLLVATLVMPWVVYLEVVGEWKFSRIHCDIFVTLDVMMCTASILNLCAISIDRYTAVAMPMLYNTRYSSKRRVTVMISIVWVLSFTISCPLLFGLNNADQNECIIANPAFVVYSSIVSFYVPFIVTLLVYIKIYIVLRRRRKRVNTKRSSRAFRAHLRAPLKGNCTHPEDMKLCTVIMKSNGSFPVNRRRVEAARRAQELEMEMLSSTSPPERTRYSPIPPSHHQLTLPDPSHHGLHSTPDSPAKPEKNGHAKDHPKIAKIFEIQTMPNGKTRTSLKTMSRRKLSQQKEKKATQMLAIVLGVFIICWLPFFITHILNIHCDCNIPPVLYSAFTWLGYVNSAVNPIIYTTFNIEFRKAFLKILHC
human Neurokinin, NK2 Receptor, TACR2 (gene 6865), sequence (P21452 whole entry, looked up): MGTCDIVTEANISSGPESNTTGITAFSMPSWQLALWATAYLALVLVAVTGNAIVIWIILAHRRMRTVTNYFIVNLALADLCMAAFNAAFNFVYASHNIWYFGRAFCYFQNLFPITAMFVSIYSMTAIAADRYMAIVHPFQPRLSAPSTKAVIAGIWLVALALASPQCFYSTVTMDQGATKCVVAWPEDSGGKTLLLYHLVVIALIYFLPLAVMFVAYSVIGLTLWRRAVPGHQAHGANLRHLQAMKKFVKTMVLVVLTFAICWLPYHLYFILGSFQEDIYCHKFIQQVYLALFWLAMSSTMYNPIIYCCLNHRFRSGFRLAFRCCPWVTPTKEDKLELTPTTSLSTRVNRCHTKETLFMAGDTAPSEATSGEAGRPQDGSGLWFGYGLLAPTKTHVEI
human Muscarinic, M4 Receptor, CHRM4 (gene 1132), sequence (P08173 whole entry, looked up): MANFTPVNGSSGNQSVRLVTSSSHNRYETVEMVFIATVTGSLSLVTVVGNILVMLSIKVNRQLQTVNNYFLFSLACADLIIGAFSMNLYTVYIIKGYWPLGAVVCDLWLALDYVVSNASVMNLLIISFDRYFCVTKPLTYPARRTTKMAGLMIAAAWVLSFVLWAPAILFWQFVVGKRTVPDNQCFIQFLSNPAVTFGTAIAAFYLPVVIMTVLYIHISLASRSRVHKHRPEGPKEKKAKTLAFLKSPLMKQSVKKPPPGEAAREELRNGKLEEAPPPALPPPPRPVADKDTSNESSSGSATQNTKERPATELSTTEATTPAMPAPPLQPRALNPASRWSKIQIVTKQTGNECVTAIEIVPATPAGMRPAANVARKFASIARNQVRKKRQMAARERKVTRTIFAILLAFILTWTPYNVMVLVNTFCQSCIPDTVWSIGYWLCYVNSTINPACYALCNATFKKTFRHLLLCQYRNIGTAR
Muscarinic acetylcholine receptor M1 (Homo sapiens), sequence (P11229 whole entry, looked up): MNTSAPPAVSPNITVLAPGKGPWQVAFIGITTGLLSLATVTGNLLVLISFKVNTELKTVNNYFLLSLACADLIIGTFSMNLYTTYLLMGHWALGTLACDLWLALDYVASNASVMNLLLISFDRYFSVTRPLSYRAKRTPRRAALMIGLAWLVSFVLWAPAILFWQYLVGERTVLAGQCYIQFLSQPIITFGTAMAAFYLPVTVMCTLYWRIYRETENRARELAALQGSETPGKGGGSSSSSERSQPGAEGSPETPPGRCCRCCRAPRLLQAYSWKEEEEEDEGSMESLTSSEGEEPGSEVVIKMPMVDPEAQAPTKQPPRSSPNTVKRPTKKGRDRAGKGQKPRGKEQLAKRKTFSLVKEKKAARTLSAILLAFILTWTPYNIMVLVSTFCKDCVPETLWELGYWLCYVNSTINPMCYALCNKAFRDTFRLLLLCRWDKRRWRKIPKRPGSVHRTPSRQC
Muscarinic acetylcholine receptor M3 (Homo sapiens), sequence (P20309 whole entry, looked up): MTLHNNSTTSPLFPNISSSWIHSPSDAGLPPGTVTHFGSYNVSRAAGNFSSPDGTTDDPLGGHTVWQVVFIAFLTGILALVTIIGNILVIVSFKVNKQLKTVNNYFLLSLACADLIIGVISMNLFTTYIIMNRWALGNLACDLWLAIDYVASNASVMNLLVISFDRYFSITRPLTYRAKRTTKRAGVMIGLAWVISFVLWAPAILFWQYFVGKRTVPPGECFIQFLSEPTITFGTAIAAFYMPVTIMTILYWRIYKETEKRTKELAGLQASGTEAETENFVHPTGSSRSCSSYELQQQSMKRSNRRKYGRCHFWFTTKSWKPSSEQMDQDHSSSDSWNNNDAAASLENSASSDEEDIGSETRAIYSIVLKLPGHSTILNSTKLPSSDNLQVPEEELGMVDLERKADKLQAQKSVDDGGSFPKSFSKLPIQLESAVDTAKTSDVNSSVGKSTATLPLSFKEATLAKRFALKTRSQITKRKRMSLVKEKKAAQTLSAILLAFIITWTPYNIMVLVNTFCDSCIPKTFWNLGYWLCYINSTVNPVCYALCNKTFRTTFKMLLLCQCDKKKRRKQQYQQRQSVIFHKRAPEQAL
Muscarinic acetylcholine receptor M5 (Homo sapiens), sequence (P08912 whole entry, looked up): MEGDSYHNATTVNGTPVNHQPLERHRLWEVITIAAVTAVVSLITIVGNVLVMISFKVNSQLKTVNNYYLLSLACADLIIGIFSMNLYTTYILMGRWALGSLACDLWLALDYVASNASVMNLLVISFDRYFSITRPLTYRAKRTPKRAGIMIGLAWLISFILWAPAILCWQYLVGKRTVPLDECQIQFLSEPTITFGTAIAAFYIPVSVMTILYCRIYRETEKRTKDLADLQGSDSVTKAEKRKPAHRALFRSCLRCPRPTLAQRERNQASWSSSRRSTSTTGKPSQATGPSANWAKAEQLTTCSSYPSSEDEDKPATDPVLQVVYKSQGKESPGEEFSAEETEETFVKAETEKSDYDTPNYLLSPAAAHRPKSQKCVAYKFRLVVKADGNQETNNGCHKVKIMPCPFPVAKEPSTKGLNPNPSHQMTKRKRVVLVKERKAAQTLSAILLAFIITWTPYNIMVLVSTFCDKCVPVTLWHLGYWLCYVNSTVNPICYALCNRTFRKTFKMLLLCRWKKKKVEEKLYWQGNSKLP
human Histamine 1 Receptor (H1), HRH1 (gene 3269), sequence (P35367 whole entry, looked up): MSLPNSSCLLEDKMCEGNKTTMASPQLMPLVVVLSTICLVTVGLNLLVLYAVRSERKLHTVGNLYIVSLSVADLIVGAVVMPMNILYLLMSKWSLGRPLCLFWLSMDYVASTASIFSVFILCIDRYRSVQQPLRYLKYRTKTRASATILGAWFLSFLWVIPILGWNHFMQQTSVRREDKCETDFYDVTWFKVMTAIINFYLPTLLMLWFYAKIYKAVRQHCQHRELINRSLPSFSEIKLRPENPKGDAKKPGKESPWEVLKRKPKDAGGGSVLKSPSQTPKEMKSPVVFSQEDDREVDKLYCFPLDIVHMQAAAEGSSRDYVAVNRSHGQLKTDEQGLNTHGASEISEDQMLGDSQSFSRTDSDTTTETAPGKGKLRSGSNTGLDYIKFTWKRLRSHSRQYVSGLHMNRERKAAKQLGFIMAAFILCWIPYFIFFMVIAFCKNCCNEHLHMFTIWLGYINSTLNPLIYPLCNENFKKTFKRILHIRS

As to `NNC(=O)c1ccncc1`, the AC50 in test [1] is 2.18 µM (active).
Regarding `Cc1ncc([C@@H](CCCCCCc2ccc3c(n2)NCCC3)CC(=O)O)cn1`, the AC50 in [2] is 19.2 µM (active). The molecule was called inactive in test [3].
For `O=c1[nH]cnc2c1ncn2[C@H]1CC[C@@H](CO)O1`, the result in [4] and in [6] was inactive. In addition, the AC50 in [5] is 32.7 µM (active).
On to `OCc1c[nH]c2ccccc12`, for which the AC50 in test [1] was 19.7 µM (active).
Regarding `O=S(=O)(O)c1ccc(N=Nc2c(O)ccc3cc(S(=O)(=O)O)ccc23)cc1`, the concentration at half-maximal activity (AC50) was 32 µM (active) in test [4], 8.72 µM (active) in test [5] and 38.4 µM (active) in test [6]. The call in test [7] and in [8] was inactive.
With `c1ccc(C(O[C@@H]2CCCN(CCc3ccc4c(c3)OCO4)C2)c2ccccc2)cc1`, the AC50 in test [9] is 13.5 µM (active); in test [4], 14.8 µM (active); in test [5], 5.47 µM (active); in [11], 5.62 µM (active); in test [6], 4.11 µM (active); in [12], 0.031 µM (active). In addition, the AC50 in test [7] was 0.0184 µM (active); in test [2], 0.0461 µM (active); in test [8] it was 0.0501 µM (active); in test [13], 0.00937 µM (active); in test [1] it was 5.79 µM (active); in test [3], 19.4 µM (active). The result in test [10] and in [14] was inactive.
With `CCn1nc(C)c2c1C(=O)NCC(c1ccc(O)cc1)=N2`, the molecule was called inactive in test [10], in [11], in [6], in test [12], in [2] and in test [8]. Besides, the result in [13], in test [14] and in test [1] was inactive.
Turning to `COc1cc(C(C)C)c2c(c1)S(=O)(=O)N(COc1cc(=O)n3cccc(OCCN4CCCCC4)c3n1)C2=O`, the AC50 in test [5] was 1.6 µM (active); in test [6], 6.25 µM (active); in test [12], 2 µM (active); in [7], 8.91 µM (active); in [2], 0.681 µM (active); in test [8] it was 3.98 µM (active). Besides, the AC50 was 3.71 µM (active) in test [13] and 0.84 µM (active) in test [15].
